Hits are enriched below; roughly 21% of the tested compounds scored in any of these assays.
Shiga inhibitor = blocks Shiga toxin action in Vero cells | Vero cells, Shiga toxin protein synthesis inhibition reporter | inhibition, % at 38.7 µM | 9.2% of 290,000 active; in the data active = inhibition mostly above about 28%, no sharp cut-off; inactive = mostly below about 43%; note: 0% is about no effect
CHX counter = counter-screen hit for Shiga toxin inhibitors, cycloheximide | cell reporter, cycloheximide protein synthesis inhibition counterscreen | max response, % | 12% of 300,000 active | AID 2314; in the data active = max response mostly above about 13%, no sharp cut-off; inactive = mostly below about 14%; note: read at 38.3 µM for the half of the compounds with a filed dose; 0% is about no effect
Pf growth 96h = inhibits malaria parasite growth, 96 h | P. falciparum luciferase reporter growth, 96 h | 6.9% of 320,000 active | Potency, µM (series often up to 28.7 µM), without a hit: at the highest dose activity change, negative = inhibition, hits mostly inhibitors; note: potency is the fitted concentration of half-maximal effect; % is set by controls: 0 for no effect and ±100 for the full control effect
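Two parasite generations (96 h, 37 C, 5% CO2) of compound exposure in infected erythrocytes (0.05% parasitemia, 2% hematocrit). Luciferase-reporter P. falciparum; decreased luminescence indicates inhibited growth, aimed at apicoplast-acting delayed death.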
NS1 function inh = blocks influenza NS1 protein function. 0.4% of 270,000 active. Potency, µM (top dose mostly 46.1 µM), for inactives: at the top dose activity, positive = more growth; calls by dose curve; note: potency is the fitted concentration of half-maximal effect; actives are rising curves; nearly all actives have a fitted effect of over 50% in size
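S. cerevisiae expressing influenza A NS1, grown in glucose, washed, then diluted 1:100 into pH 6.0 -URA galactose medium with 23 nl compound. Growth recovery read as OD600; NS1-free strain serves as control.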
Giardia FBPA inh = blocks Giardia fructose-bisphosphate aldolase activity; Potency, µM (top dose mostly 59.6 µM), without a hit: at the highest dose activity, negative = inhibition, hits mostly inhibitors; 0.71% of 290,000 active; purified Giardia FBPA; AID 2451; A8B2U2; note: potency is the fitted concentration of half-maximal effect; % is set by controls: 0 for no effect and ±100 for the full control effect; nearly all actives have a fitted effect of over 55% in size
Target sequence (A8B2U2 whole entry, looked up): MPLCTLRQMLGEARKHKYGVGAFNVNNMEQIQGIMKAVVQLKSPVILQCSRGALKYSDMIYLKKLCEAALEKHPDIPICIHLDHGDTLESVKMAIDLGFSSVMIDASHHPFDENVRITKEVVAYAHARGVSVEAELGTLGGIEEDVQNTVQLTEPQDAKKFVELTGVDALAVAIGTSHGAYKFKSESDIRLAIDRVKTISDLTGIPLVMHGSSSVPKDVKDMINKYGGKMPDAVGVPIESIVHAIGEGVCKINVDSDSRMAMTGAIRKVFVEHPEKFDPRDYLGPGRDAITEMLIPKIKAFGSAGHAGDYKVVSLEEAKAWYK
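40 nM FBPA preincubated 10 min at RT with compound (up to 57.5 uM final), then substrate plus GAPDH/TPI/NAD/arsenate coupling and diaphorase/resazurin added. Fluorescence read after 20 min at RT, 525/598 nm.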
Pf growth 48h = P. falciparum growth inhibition at 48 hours (one generation). P. falciparum luciferase growth in erythrocytes, 48 h. 5.9% of 310,000 active. Potency, µM (series often up to 28.7 µM), without a hit: at the highest dose activity change, negative = inhibition, usual class: inhibitors; note: potency is the fitted concentration of half-maximal effect; % is set by controls: 0 for no effect and ±100 for the full control effect
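Cell-based growth assay: transgenic P. falciparum expressing firefly luciferase, cultured in red cells within RPMI 1640 containing 0.5% w/v Albumax, 24 mM bicarbonate and gentamycin. A drop in luciferase activity indicates inhibition.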
Starred values were filed as active, the others as inactive; i = inactive; ? = inconclusive; · = no result shown; ! = repeats disagree; [ ] = another dose, or the depositor's remark. Unless noted, calls come from the whole dose curve; as a rule, active = well fitted curve in the direction sought with a large enough effect; inconclusive = small, poorly fitted or top-dose-only effect, or another doubt; inactive = no such curve, though single readings can be large; an effect the other way counts as inactive or inconclusive.

SMILES	Shiga inhibitor	CHX counter	Pf growth 96h	NS1 function inh	Giardia FBPA inh	Pf growth 48h
Cc1ccc(Cn2nnc3c(=O)n(Cc4cc(C)ccc4C)cnc32)cc1	1	4	1.5µM*	3%	2%	?
COc1cc(C2c3[nH]c4ccccc4c3C[C@H]3C(=O)N(C4CC4)CC(=O)N23)ccc1OC(C)C (stereo partly specified)	-7	-7	9.3µM*	-6%	16%	9.3µM*
CC(C)(C)[C@@H](O)C(Cc1ccc(Cl)cc1)n1cncn1 (stereo partly specified)	-1	0	·	·	5%	·
Cc1cc(C(=O)N/N=C/c2cccc(OC(=O)c3ccco3)c2)n[nH]1	34	46*	?	7%	-10%	27%
O=C(NC1CCCc2ccccc21)C1CCC(CNS(=O)(=O)c2cccc3nsnc23)CC1 (stereo unspecified)	-10	9	3.7µM*	7%	3%	·
O=C(NCc1csc(-c2cccs2)n1)c1cccc(Cl)c1	54	14*	45%	-42%	5%	47%
CCC(C(=O)OCC(=O)Nc1ccc(F)cc1)c1ccccc1 (stereo unspecified)	·	·	-25%	·	·	-20%
COc1ccc(/C=C2\CCC(C3CCCC3)C2=O)c(OC)c1OC (stereo unspecified)	3	-2	?	5%	-6%	6%
N#Cc1ccc(-n2nccc2-c2cnc3n(c2=O)CCS3)cc1	2	26*	19%	0%	3%	·
Cc1cc(C(=O)NN)c2cc(Br)ccc2n1	5	10	?	7%	2%	·
CCN(CC)CCCNc1nc(SC)nc2sc3c(c12)CCN(C)C3	2	-2	?	1%	1%	?
CCOC(=O)C1(Cc2cccc(Cl)c2)CCCN(C(=O)c2cccc(C)n2)C1 (stereo unspecified)	-2	2	?	0%	8%	?
CCN1CCN(c2ccc(NC(=O)c3cccc(N4CCCC4=O)c3)cc2)CC1	58	25*	90%	-32%	-6%	70%
OCCN1CCN(CC(O)COc2ccc(-c3ccccc3)cc2)CC1 (stereo unspecified)	74*	32*	·	-6%	-9%	-18%
CCOc1ccccc1C(=O)NCC(=O)NCC(c1ccco1)N1CCCCC1 (stereo unspecified)	·	·	-22%	·	·	9%
Cc1ccc(OCc2nc(C#N)c(N3CCCCC3)o2)cc1	14	18*	-17%	-33%	0%	?
c1cc2c(c(NC3=NCCN3)c1)CCCC2	·	·	11µM*	-11%	·	?
Cc1ccc(C)c(N(C(=O)Cc2cccs2)C(C(=O)NC2CCCC2)c2ccc(C)o2)c1 (stereo unspecified)	4	-4	-12%	6%	2%	?
O=C(CN1CCN(c2ccccc2)CC1)Nc1ccc(OCc2ccccc2)cc1	10	-2	27%	-50%	0%	6%
N#C/C(=C(/O)c1ccco1)c1nc2ccccc2[nH]1	3	21	?	-14%	-13%	31%
O=C(NCc1nc2ccccc2[nH]1)c1c(F)c(F)c(F)c(F)c1F	12	-5	40%[5.75 µM]	3%	-5%	-17%
Cc1ccc(N(C(C)C(=O)N2CCC(C)CC2)S(C)(=O)=O)cc1C (stereo unspecified)	-8	0	?	-2%	4%	9%
Cc1cc(C)nc(Sc2ncnc(N)c2[N+](=O)[O-])n1	-12	1	-2%	-2%	-9%	?
Cc1sc2ncnc(SC(C)C(=O)N3c4ccccc4Sc4ccccc43)c2c1C (stereo unspecified)	13	-2	7.4µM*	-3%	0%	1.7µM*
CC1=NN(C(N)=S)C(=O)C1N=Nc1cccc(Cl)c1 (stereo unspecified)	79*	44*	24%	-50%	22%	·
SMILES	Shiga inhibitor	CHX counter	Pf growth 96h	NS1 function inh	Giardia FBPA inh	Pf growth 48h
O=C(O)c1ccc(-c2ccc(/C=C3\NC(=O)N(Cc4ccc(Cl)cc4)C3=O)o2)cc1Cl	-6	11	-4%	7%	-10%	15µM*
COc1ccc(/C=N/Nc2nc3ccccc3s2)cc1O	68*	33	?	·	-10%	284%
Cc1nc2c(c(=O)[nH]1)CSCC2	-5	5	·	·	5%	·
CCOC(=O)c1sc(NC(=O)C(OC(C)=O)c2ccccc2)nc1C (stereo unspecified)	39*	25*	10µM*	-7%	-6%	-24%
COc1ccc(OC)c(CC(=O)Nc2ccc3c(c2)CCC3)c1	21	5	-5%	-21%	4%	33%
CCCCN(C)CCCNC(=O)C1(O)c2ccccc2NC(=O)N1c1ccc(Cl)cc1 (stereo unspecified)	-4	-3	4.1µM*	2%	1%	3%[0.00184 µM]
N=C1C(c2ccccc2)=C(O)CN1CCCO	3	-3	15µM*	·	6%	?
Cc1ccc2[nH]c(=O)c(CN(Cc3cccnc3)C(=S)NCCCN(C)C)cc2c1	-15	1	6%	3%	4%	15µM*
CCOc1ccc2nc(N3CCC(C(=O)N4CCN(c5ccccn5)CC4)CC3)sc2c1	20	0	45%	-36%	0%	?
CCOC(=O)c1c[nH]c2c(C)cc(C)cc2c1=O	-7	-2	10%	14%	-11%	5.2µM*
Brc1cc(Cc2nnc(-c3ccccc3)o2)c(Br)s1	24	14*	15%	-7%	0%	?
COc1cc(OC)c(OC)cc1/C=N/n1c(COc2ccccc2)n[nH]c1=S	3	-3	-2%	7%	22%	2%
NC(=O)c1cc(S(=O)(=O)N2CCOCC2)ccc1Sc1ccccc1N	·	·	9%	·	·	5%
CC(=O)N/N=C(\N)c1nonc1N	23	6	15%	2%	?	17%
O=C(O)C1CC(c2ccccc2)=Nc2ccccc2S1 (stereo unspecified)	72*	58*	39%	7%	-18%	?
COc1ccc(C)cc1NC(=O)CN(Cc1nnc(-c2ccc(Cl)cc2)o1)C1CCCC1	15	13*	?	-60%	-4%	10µM*
COCC(=O)N1CCC(Oc2ccc(C(=O)N3C[C@@H]4CCC[C@H]3C4)cc2)CC1	2	2	-6%	-3%	10%	?
CC(=O)OCC(=O)Nc1ccc(N=Nc2ccccc2)cc1	76	38*	i	-13%	7%	118%
